From PubChem BioAssay
Rows were chosen to be rich in hits. Some 2.8% of all compounds tested hit in one or more screens of this group.
PI5P4K alpha inh: PI5P4K alpha (human) kinase inhibition; max response, %; P48426; PI5P4Kalpha enzyme, ADP-Glo luminescence, 60 min; active compounds read low; 1.2% of 330,000 active; active means max response of -50% or lower; inconclusive means between -30% and -50%; inactive means -30% or higher; further: value at the top dose of about 77 µM; on the % scale 0 is the no-effect control and ±100 the full control effect
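Compounds were pin-transferred onto PI5P4Kalpha and substrate in HEPES pH 7.4 buffer with EGTA, CHAPS and 5% DMSO. ATP (5 microM final) started the reaction, which ran 60 minutes at room temperature before ADP-Glo detection.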
Pol kappa inh-1: DNA polymerase kappa (human) inhibition | Q9UBT6 | purified Pol kappa, fluorescent DNA synthesis assay, 10 min | Potency, µM (titrated, usually from 107 µM), for inactives: at the highest dose activity, negative = inhibition, hits mostly inhibitors | 0.53% of 400,000 active | AID 588579; further: potency means the concentration at half of the fitted maximal effect; on the % scale 0 is the no-effect control and ±100 the full control effect
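Fluorescent qHTS in 1536-well format: enzyme (10 nM) and compound sat 15 min at room temperature before 50 nM substrate (final) was added. Signal taken at 0 and 10 min; no-enzyme buffer wells were negative controls.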
Pol eta inh-1: inhibitors of human DNA polymerase eta; Potency, µM (titrated, usually from 114 µM), inactives show at the top dose activity change, negative = inhibition, usual class: inhibitors; recombinant Pol eta, fluorescent DNA replication assay; 1.2% of 390,000 active; AID 588591; Q9Y253; further: potency means the concentration at half of the fitted maximal effect; on the % scale 0 is the no-effect control and ±100 the full control effect
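Pol eta at 10 nM preincubated with compounds 15 min at room temperature; reaction started with fluorescent substrate (50 nM final) and read kinetically at 0 and 10 min.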
POLI inh: blocks human DNA polymerase iota activity; Pol iota fluorescent replication assay, 10 min; Potency, µM (doses to about 115 µM), without a hit: at the highest dose activity, negative = inhibition, usual class: inhibitors; 1% of 390,000 active; AID 588590; further: potency means the concentration at half of the fitted maximal effect
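Fluorescent replication assay read twice, at 0 min and 10 min after adding 50 nM (final) substrate. Enzyme (10 nM) and compounds were first incubated 15 min at room temperature; enzyme-free buffer wells were negative controls.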
POLB inh: inhibitors of human DNA polymerase beta. P06746. Pol beta primer extension/strand displacement, fluorescence kinetic. Potency, µM (highest dose often 114 µM), without a hit: at the highest dose activity change, negative = inhibition, usual class: inhibitors. 1.3% of 340,000 active. AID 485314; further: potency means the concentration at half of the fitted maximal effect; on the % scale 0 is the no-effect control and ±100 the full control effect
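Kinetic readout of DNA synthesis with strand displacement by Pol beta. Compound and 10 nM enzyme sit 15 min at room temperature; 50 nM substrate starts the reaction, read immediately and at 10 min.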
WRN helicase inh-1: blocks human WRN helicase. Q14191. WRN helicase unwinding, fluorescent forked duplex, kinetic. Potency, µM (highest dose often 114 µM), inactives show top-dose activity change, negative = inhibition, hits mostly inhibitors. 0.46% of 360,000 active. AID 651768; further: potency means the concentration at half of the fitted maximal effect; on the % scale 0 is the no-effect control and ±100 the full control effect; nearly all actives have a fitted effect of over 55% in size
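Primary qHTS, 1536-well format. 20 nM WRN + compound, 15 min RT; start with 100 nM forked fluorophore/quencher duplex, 2 mM ATP (final); kinetic read ex 525/em 598 nm.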
TbPGK inh: blocks T. brucei phosphoglycerate kinase; shares compounds with Pol kappa inh-1; TbPGK coupled GAPDH assay, Kinase-Glo luminescence; Potency, µM (doses to about 57.5 µM), inactives show at the highest dose activity change, negative = inhibition, hits mostly inhibitors; 79% of 500 active; further: potency means the concentration at half of the fitted maximal effect; on the % scale 0 is the no-effect control and ±100 the full control effect; nearly all actives have a fitted effect of over 65% in size
Pol iota confirm: Inhibitors of human DNA polymerase iota, confirmation; 77% of 1,500 active; Pol iota primer extension, TAMRA/BHQ fluorescence; Potency, µM, actives largely listed as inhibitors; shares compounds with Pol kappa inh-1; AID 720496; further: potency means the concentration at half of the fitted maximal effect
Pol kappa inh-2: Pol kappa (human) inhibition, cherry-pick confirmation | Potency, µM, actives largely listed as inhibitors | 76% of 920 active | purified Pol-kappa, fluorescent strand-displacement substrate | shares compounds with Pol eta inh-1; further: potency means the concentration at half of the fitted maximal effect
Pol eta inh-2: confirmation of human DNA polymerase eta inhibitors. 64% of 2,600 active. shares compounds with Pol eta inh-1. Potency, µM, actives largely listed as inhibitors. Pol eta primer extension, TAMRA/BHQ fluorescence, 10 min. AID 720502; further: potency means the concentration at half of the fitted maximal effect
WRN helicase inh-2: WRN helicase inhibition, cherry-pick retest. shares compounds with WRN helicase inh-1. WRN helicase DNA unwinding, fluorescence kinetic. 63% of 610 active. Potency, µM (titrated, usually from 57.1 µM), for inactives: at the highest dose activity, negative = inhibition, hits mostly inhibitors; further: potency means the concentration at half of the fitted maximal effect; nearly all actives have a fitted effect of over 65% in size
TO displacement: DNA binding via thiazole orange displacement; shares compounds with WRN helicase inh-1; thiazole orange DNA binding displacement, fluorescence; Potency, µM (highest dose often 57.1 µM), without a hit: top-dose activity change, negative = inhibition, usual class: inhibitors; 10% of 610 active;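 further: drop in dye fluorescence marks compound binding to DNA; potency means the concentration at half of the fitted maximal effect; on the % scale 0 is the no-effect control and ±100 the full control effect; nearly all actives have a fitted effect of over 60% in size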
BLM counter: blocks human BLM helicase in WRN counterscreen; shares compounds with WRN helicase inh-1; Recombinant BLM helicase DNA unwinding, red fluorescence; Potency, µM (top dose mostly 57.1 µM), for inactives: top-dose activity change, negative = inhibition, actives largely listed as inhibitors; 60% of 610 active; further: potency means the concentration at half of the fitted maximal effect; nearly all actives have a fitted effect of over 60% in size
ADP-Glo counter: ADP-Glo luciferase interference, PI5P4K counter-screen; shares compounds with PI5P4K alpha inh; ADP-Glo detection counter-screen, luciferase luminescence, no enzyme; Potency, µM (titrated, usually from 76.9 µM), inactives show at the highest dose activity change, negative = inhibition, most hits filed as inhibitors; 1,100 tested, under 10 active; AID 743285
* marks the source's active call; other numbers are inactive results; u = inconclusive; x = no result given; [ ] = another dose, or the depositor's remark. Unless noted, the call rests on the fitted dose curve; in most records, active means well fitted curve in the direction sought with a large enough effect; inconclusive means small, poorly fitted or top-dose-only effect, or another doubt; inactive means no such curve, though single readings can be large; an effect the other way counts as inactive or inconclusive.

SMILES | PI5P4K alpha inh | Pol kappa inh-1 | Pol eta inh-1 | POLI inh | POLB inh | WRN helicase inh-1 | Pol iota confirm | Pol eta inh-2 | WRN helicase inh-2 | TO displacement | BLM counter | ADP-Glo counter | others
O=C(/C=C/c1cccc2ccccc12)c1ccncc1 | 4.0 | -3.1% | u | -1.1% | 6.9% | u | x | x | -16.5% | -10.9% | -13.9% | x
COc1ccc(N2CCc3c(C)nc4c(OC)cc(OC)cc4c32)c(OC)c1 | x | -5.0% | -7.2% | 15.4% | 14.1% | 0.1% | x | x | x | x | x | x
O=C(N/N=C/c1cc(Br)c(O)c(Br)c1O)c1ccc2c(c1)OCCO2 | -56.4* | -39.4% | u | u | 39.8µM* | -8.3%[11.6 µM] | x | u | x | x | x | x | Pol kappa inh-2=33.6*
O=C(c1ccc(=O)oc1)N1CCCc2ccccc21 | -57.2* | 20µM* | 3.55µM* | 12.6µM* | -100.9% | u | 42.3* | 30.1* | 21.5µM* | -8.8% | 24.1µM* | -0.5%
O=C(N/N=C/c1ccc(-c2ccc(S(=O)(=O)Nc3ncccn3)cc2)o1)c1cc2ccccc2cc1O | -84.4* | 4.47µM* | 0.891µM* | 1.26µM* | 12.6µM* | 8.91µM* | 16.8* | 4.78* | 6.81µM* | u | 15.2µM* | x | TbPGK inh=u;Pol kappa inh-2=3.77*
O=C(O)CC1(CC(=O)N2CCOCC2)CCCC1 | -21.6 | 2.2% | -7.7% | 36.5% | 28.3% | -25.1% | x | x | x | x | x | x
CC1CCCCC1NC(=O)COC(=O)c1c2c(nc3ccccc13)/C(=C\c1ccco1)CC2 (stereo unspecified) | -74.3* | 22.4µM* | 10µM* | 3.16µM* | x | u | 59.7* | 33.8* | x | x | x | -3.0% | Pol kappa inh-2=21.2*
CCC(=O)OC1(C)C(=O)C2=COC(c3ccc(OC)cc3)=CC2=C(Br)C1=O (stereo unspecified) | -72.2* | u | 44.7µM* | u | u | -24.1%[57.1 µM] | x | x | x | x | x | -6.2% | TbPGK inh=20.6µM*
O=C(NCc1ccco1)c1cc2ccc(O)cc2oc1=O | -80.7* | 79.4µM* | 6.31µM* | u | 15.8µM* | u | x | 75.7* | x | x | x | u | TbPGK inh=16.3µM*
CCCSc1ncc(Cl)c(C(=O)Nc2ccc(S(=O)(=O)N3CCCC(C)C3)cc2)n1 (stereo unspecified) | x | 6.6% | x | 13.8% | 5.7% | x | x | x | x | x | x | x
O=C(NCc1ccc2c(c1)OCO2)c1cc2ncc(Br)cn2n1 | -65.2* | -43.4% | 10µM* | 22.4µM* | 14.1µM* | u | u | u | x | x | x | -3.7%
Cc1cccc(NC(=O)c2sc3nc4c(cc3c2N)CN(C(C)C)CC4)c1 | x | -43.2% | -8.5% | 30.3% | 25.5% | x | x | x | x | x | x | x
Cc1ccc(-c2nc3c(c(=O)[nH]c(=O)n3Cc3ccccc3)n2C)o1 | -67.8* | u | 11.2µM* | 11.2µM* | 10µM* | -12.9%[11.6 µM] | u | 75.7* | x | x | x | -8.9%
COc1ccc(Oc2ncc3nc(C)c(=O)n(C4CC4)c3n2)cc1 | x | -2.2%[60.1 µM] | x | x | x | x | x | x | x | x | x | x
CCOC(=O)C1CCCN(C(=O)c2cc(-c3ccco3)nc3ccccc23)C1 (stereo unspecified) | -84.5* | 22.4µM* | 3.16µM* | 3.55µM* | x | 31.6µM* | 18.9* | 19* | 13.6µM* | u | 1.71µM* | -6.6% | TbPGK inh=10.3µM*;Pol kappa inh-2=9.47*
CCN(CC)C(=O)COC(=O)c1cc(-c2ccco2)nc2ccccc12 | -68.5* | 79.4µM* | 39.8µM* | 14.1µM* | 28.2µM* | u | 47.4* | 67.5* | x | x | x | -0.7%
Cc1cccc(Nc2nc(C)cc(C)c2C#N)c1 | 3.9 | -1.5% | -19.1% | 11.1% | -13.5% | -1.0% | x | x | x | x | x | x
C=CCn1c(SC(F)F)nc2scc(-c3ccco3)c2c1=O | 11.2 | -10.3% | -18.2% | 8.7% | 9.3% | -17.6% | x | x | x | x | x | x
Cc1oc(-c2ccc(Cl)cc2)cc1-c1nn2c(-c3ccoc3C)nnc2s1 | -64.8* | u | 4.47µM* | u | 3.55µM* | u | u | 75.7* | x | x | x | -0.1%
COc1ccc(CCNC(=O)c2cc(-c3ccco3)nc3ccccc23)cc1 | -60.6* | 79.4µM* | 8.91µM* | 22.4µM* | x | u | 33.6* | 67.5* | x | x | x | -0.6%
O=C(Nc1ccccc1C(F)(F)F)N1CCC(CN2CCc3ccccc3C2)CC1 | x | 2.8% | -16.1% | -5.0% | 1.6% | x | x | x | x | x | x | x
CCOC(=O)c1c2c(n(C)c1C)C(=O)C(=O)c1ccc(Br)cc1-2 | 9.8 | 4.6% | u | 7.4% | x | 5.9% | x | x | x | x | x | x
O=C1C(Cl)=C(NCCc2ccccc2)C(=O)c2ccccc21 | -85.4* | -1.6% | 22.4µM* | 3.55µM* | x | 28.2µM* | 47.4* | 47.8* | u | -19.6% | 17.1µM* | x
O=S1(=O)Nc2c(ccc3cccnc23)-c2ccccc21 | x | -8.7% | 2.6% | u | 18.5% | -13.2% | x | x | x | x | x | x
